The values below come from PubChem BioAssay.

Assay [1] can be described thus: inhibitors of TNFa-induced NFkB p65 translocation, primary screen, imaging, HUVEC, MLSMR starter and 10KST1 sets (AID 438;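 active means inhibition above 20% together with a positive visual image hit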;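 further: compound added about 3h40 before a 20 min TNFalpha stimulation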;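 on inhibition: signal is the nuclear over cytoplasmic p65 intensity ratio per well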). The conditions noted are these: HUVEC TNFa-induced p65 nuclear translocation; cell count: measured here: nuclei count (cytotoxicity indicator), at 2.08 µM; inhibition: at 2 µM, stronger effect = higher value, 0% TNFa-plus-vehicle, 100% no-TNFa wells.
Assay [2] in a line: inhibitors of mutant huntingtin aggregation, primary screen, imaging, exon1htt(103Q)mCFP cells, high-content imaging (AID 483;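 active means visual image review flags a hit and inhibition of aggregation exceeds 20%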;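 further: compound exposure lasted 3 days before fixation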;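 on nuclei count: percent of the per-plate median nuclei count of sample wells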). As to conditions: exon1htt(103Q)mCFP cell line, aggregate imaging, at 2 µM; inhibition of aggregation: stronger effect = higher value; nuclei count: measured here: cell count, toxicity.
Assay [3] can be described thus: inhibitors of E-selectin induction by TNFa, primary screen, imaging, HUVEC, immunofluorescence, MLSMR starter and 10KST1 sets (AID 487;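 active means visually confirmed hit in the image check and inhibition above 20%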;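 on inhibition: signal is fraction of cell area covered by stained E-selectin grains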;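 on nuclei count: 100% = median nuclei count of all wells on the same plate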). The conditions noted are these: HUVEC TNFalpha-induced E-selectin immunofluorescence imaging, at 2 µM; inhibition: stronger effect = higher value; nuclei count: measured here: cell number, toxicity.
Assay [4] has as its target Voltage-gated potassium channel subunit beta-2 (Rattus norvegicus) (UniProt P62483). Kind of assay: KvBeta enzyme negative modulators, primary screen, biochemical, NADPH fluorescence (AID 622;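 active means fluorescence slope higher than the sample average by over 3 SD, cut at about -0.22 in these data, passing the limit was not always enough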;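 further: slope of raw intensity against log time taken from 70 to 1610 s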). As to conditions: recombinant KvBeta, 4-cyanobenzaldehyde reduction, at 10 µM, stronger effect = higher value.
Assay [5] shares this target. Kind of assay: KvBeta positive modulators, primary screen, biochemical, NADPH fluorescence (AID 623).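 Further: fluorescence intensity change per second fitted from 20 to 320 s.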 The conditions noted are these: Recombinant KvBeta, NADPH fluorescence decrease slope, 10 min; at 10 µM; stronger effect = lower value.
Assay [6] addresses Alpha-2C adrenergic receptor (Homo sapiens) (UniProt P18825). Kind of assay: modulators of alpha2C/GIRK thallium flux, primary screen, cell-based, HEK293 alpha2C/GIRK1/2 (AID 624;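 active means fluorescence slope after compound addition differing from the mean of all screened samples at 99.7% confidence, in either direction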;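 further: slope of fluorescence ratio to pre-addition baseline per second over 15 to 24 s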). As to conditions: thallium flux BTC fluorescence, at 10 µM, actives lie on both sides.
Assay [7] in a line: inhibitors of Sendai virus-induced IRF3 signaling, primary screen, TLR/RLR signaling modifier project, cell-based, Sendai virus stimulus, luciferase, 10K MLSCN set (AID 602276;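 active means inhibition at or above 50% at 10 µM; inactive means inhibition below 50%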;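 further: firefly luciferase from ISG56 promoter only with Renilla not read in this screen; 0% = Sendai virus plus DMSO and 100% = medium plus DMSO without virus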). The conditions noted are these: HEK293 RL24 IRF3 luciferase reporter, at 10 µM, stronger effect = higher value.
Assay [8] can be described thus: inhibitors of poly I:C-induced TLR3 signaling, primary screen, cell-based, poly I:C stimulus, luciferase, 10K MLSCN set (AID 602277;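 active means inhibition of the reporter signal at or above 50%; inactive means inhibition below 50%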). As to conditions: HEK293-TLR3 RL24 IRF3 luciferase reporter, at 10 µM, stronger effect = higher value.

Activity calls are given as the source filed them.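 How the source made its calls, unless noted: active means NADPH fluorescence slope more negative than the mean of all samples by about 3 SD, 99.7% confidence; inactive means the rest.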

Sequence of Alpha-2C adrenergic receptor (Homo sapiens) (P18825 whole entry, looked up): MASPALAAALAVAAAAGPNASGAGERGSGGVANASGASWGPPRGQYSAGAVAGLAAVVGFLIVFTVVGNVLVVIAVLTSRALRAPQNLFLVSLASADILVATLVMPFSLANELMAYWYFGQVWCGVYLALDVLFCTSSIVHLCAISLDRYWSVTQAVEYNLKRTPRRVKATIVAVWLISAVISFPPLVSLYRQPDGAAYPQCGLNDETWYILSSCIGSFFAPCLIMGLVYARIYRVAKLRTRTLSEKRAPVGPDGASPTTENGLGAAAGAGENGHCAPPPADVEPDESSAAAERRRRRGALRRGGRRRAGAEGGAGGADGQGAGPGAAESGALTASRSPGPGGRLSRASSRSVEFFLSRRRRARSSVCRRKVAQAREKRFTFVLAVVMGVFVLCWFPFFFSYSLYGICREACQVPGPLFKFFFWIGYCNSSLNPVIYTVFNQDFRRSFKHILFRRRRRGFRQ
Sequence of Voltage-gated potassium channel subunit beta-2 (Rattus norvegicus) (P62483 whole entry, looked up): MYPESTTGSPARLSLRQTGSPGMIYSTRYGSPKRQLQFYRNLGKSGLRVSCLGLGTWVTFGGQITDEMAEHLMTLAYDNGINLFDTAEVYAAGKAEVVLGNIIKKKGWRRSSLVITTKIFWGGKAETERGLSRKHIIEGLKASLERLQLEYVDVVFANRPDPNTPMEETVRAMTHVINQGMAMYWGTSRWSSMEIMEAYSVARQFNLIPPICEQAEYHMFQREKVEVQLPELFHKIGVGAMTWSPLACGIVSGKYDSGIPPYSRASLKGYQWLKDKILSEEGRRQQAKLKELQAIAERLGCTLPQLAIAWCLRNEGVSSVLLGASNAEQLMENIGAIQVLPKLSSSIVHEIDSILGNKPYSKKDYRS

`O=C(CSc1nc(O)c(Cc2ccccc2)c(=O)[nH]1)Nc1ccccc1`: the cell count in assay [1] was 366. In addition, the inhibition in assay [1] was 5.3% (inactive); in assay [3] it was 5.2% (inactive); in assay [7], 3.29% (inactive); in assay [8], 24.3% (inactive). Also, the inhibition of aggregation in assay [2] was 0.2% (inactive). The nuclei count in assay [2] was 95.2%; in assay [3], 115%. Also, the fluorescence slope in assay [4] is -0.44 (inactive). In addition, the NADPH fluorescence slope in assay [5] is -3e-05 (inactive). The slope in assay [6] was 0.00311 (inactive).

As to `Cc1ccc(NC(=O)c2ccccc2O)cc1`, the cell count in assay [1] stood at 631. Further, the inhibition in assay [1] is 12.1% (inactive); in assay [3], -203% (inactive); in assay [7], -61.1% (inactive); in assay [8], -73.1% (inactive). The inhibition of aggregation in assay [2] is 8% (inactive). For the same compound, the nuclei count is 91.3% in assay [2] and 119% in assay [3]. The fluorescence slope in assay [4] is -0.602 (inactive). In assay [5], the NADPH fluorescence slope is -5.6e-05 (inactive). In assay [6], the slope is 0.00651 (inactive).

On to `CCOc1ccc(C2C(C#N)=C(N)Oc3cc(C)n(CCN(C)C)c(=O)c32)cc1OCC` (centres undefined), for which, in assay [1], the cell count is 587. The inhibition is -7.4% (inactive) in assay [1], 11.8% (inactive) in assay [3], 14.3% (inactive) in assay [7] and 38.2% (inactive) in assay [8]. Moreover, in assay [2], the inhibition of aggregation is 1.7% (inactive). For the same compound, the nuclei count in assay [2] came out at 98.3%; in assay [3], 93.1%. Besides, the fluorescence slope in assay [4] was -0.588 (inactive). For the same compound, the NADPH fluorescence slope in assay [5] is -4.4e-05 (inactive). Moreover, the slope in assay [6] was 0.00685 (inactive).

With `Cc1ccc(-c2nnc(N(C)C(=O)c3ccccn3)s2)cn1`, the cell count in assay [1] turned out to be 500. For the same compound, the inhibition in assay [1] is 6.8% (inactive); in assay [3], -60.4% (inactive); in assay [7] it was -13% (inactive); in assay [8], -49% (inactive). Further, in assay [2], the inhibition of aggregation is -1.4% (inactive). The nuclei count in assay [2] was determined as 105%; in assay [3], 97.9%. Also, in assay [4], the fluorescence slope was -0.495 (inactive). Further, the NADPH fluorescence slope in assay [5] is -4.7e-05 (inactive). The slope in assay [6] is 0.00529 (inactive).

With `CC1=C(n2nnc3ccccc32)C(c2ccccc2)C(C#N)=C(N)O1` (centres undefined), the cell count in assay [1] turned out to be 424. The inhibition in assay [1] is 1.5% (inactive); in assay [3], 27.5% (inactive); in assay [7], 17.5% (inactive); in assay [8], 32% (inactive). Besides, the inhibition of aggregation in assay [2] is 13.7% (inactive). Besides, the nuclei count came out at 90.7% in assay [2] and 113% in assay [3]. In assay [4], the fluorescence slope is -0.364 (inactive). Besides, the NADPH fluorescence slope in assay [5] was -0.00012 (inactive). Further, in assay [6], the slope is 0.00512 (inactive).

As to `Cc1cc2nc(C3CCN(CC4COc5ccccc5O4)CC3)[nH]c2cc1C` (centres undefined), the cell count in assay [1] came to 746. In addition, the inhibition in assay [1] was -8.3% (inactive); in assay [3] it was -56.9% (inactive); in assay [7], -0.371% (inactive); in assay [8], -21.4% (inactive). Besides, the inhibition of aggregation in assay [2] was -2.5% (inactive). Besides, the values for the nuclei count in assay [2] and in assay [3] were 92% and 107%, respectively. Besides, the fluorescence slope in assay [4] is -0.433 (inactive). Moreover, in assay [5], the NADPH fluorescence slope was -1.9e-05 (inactive). The slope in assay [6] is 0.00449 (inactive).

`O=S(=O)(c1ccc(Oc2ccc(-c3nnco3)cc2)nc1)N1CCC(Cc2ccccc2)CC1`: the cell count in assay [1] turned out to be 396. In addition, the inhibition in assay [1] was -10.6% (inactive); in assay [3], -1% (inactive); in assay [7] it was 1.05% (inactive); in assay [8], 5.84% (inactive). Also, the inhibition of aggregation in assay [2] is -26.7% (inactive). Further, the nuclei count came to 102% in assay [2] and 108% in assay [3]. Besides, in assay [4], the fluorescence slope is -0.508 (inactive). In addition, in assay [5], the NADPH fluorescence slope is -5e-05 (inactive). In assay [6], the slope is 0.00554 (inactive).

For the compound `Cn1c(=O)[nH]c(=O)c2c1ncn2CCN1CCOCC1`, the cell count in assay [1] stood at 696. Moreover, the inhibition is -12.1% (inactive) in assay [1], -6.5% (inactive) in assay [3], 8.85% (inactive) in assay [7] and 16.4% (inactive) in assay [8]. The inhibition of aggregation in assay [2] is -10.8% (inactive). The figures for the nuclei count in assay [2] and in assay [3] were 107% and 102%, respectively. Further, the fluorescence slope in assay [4] was -0.512 (inactive). Moreover, the NADPH fluorescence slope in assay [5] was 1.1e-05 (inactive). Also, in assay [6], the slope is 0.00632 (inactive).

Regarding `C1CCc2nnc(-c3nnc4n3CCCCC4)n2CC1`, in assay [1], the cell count was found to be 396. Also, the inhibition was 3% (inactive) in assay [1], -3.6% (inactive) in assay [3], 11.6% (inactive) in assay [7] and 10.3% (inactive) in assay [8]. In assay [2], the inhibition of aggregation was -5.5% (inactive). The nuclei count was determined as 100% in assay [2] and 105% in assay [3]. The fluorescence slope in assay [4] was -0.344 (inactive). In assay [5], the NADPH fluorescence slope was -2.9e-05 (inactive). For the same compound, in assay [6], the slope is 0.00555 (inactive).

Turning to `CCN(CC)C1CCCCC1NS(=O)(=O)c1ccc(Cl)cc1` (centres undefined), the cell count in assay [1] was 528. The inhibition in assay [1] was -9.2% (inactive); in assay [3], -17.6% (inactive); in assay [7] it was 45.1% (inactive); in assay [8], 28% (inactive). The inhibition of aggregation in assay [2] is 14.4% (inactive). The nuclei count in assay [2] is 96.8%; in assay [3], 82.7%. Further, the fluorescence slope in assay [4] was -0.538 (inactive). Further, the NADPH fluorescence slope in assay [5] was -1.7e-06 (inactive). Also, in assay [6], the slope was 0.00692 (inactive).

For the compound `CCOC(=O)c1ccc2ncc(C(=O)OCC)c(NCCN(C)C)c2c1`, in assay [1], the cell count stood at 770. Further, the inhibition in assay [1] was -3.3% (inactive); in assay [3], -63.4% (inactive); in assay [7] it was 10% (inactive); in assay [8], 44% (inactive). Also, the inhibition of aggregation in assay [2] was -5.5% (inactive). In addition, the nuclei count came to 94% in assay [2] and 113% in assay [3]. For the same compound, the fluorescence slope in assay [4] is -0.545 (inactive). Further, in assay [5], the NADPH fluorescence slope is -3.1e-05 (inactive). Further, in assay [6], the slope is 0.00656 (inactive).

For the compound `CCCC(NC(=O)c1ccccc1)c1nc2ccccc2n1Cc1ccc(C(=O)OC)o1` (centres undefined), in assay [1], the cell count is 722. The inhibition was 5.5% (inactive) in assay [1], -91.8% (inactive) in assay [3], 0.936% (inactive) in assay [7] and 16.6% (inactive) in assay [8]. Further, in assay [2], the inhibition of aggregation was 7.1% (inactive). For the same compound, the values for the nuclei count in assay [2] and in assay [3] were 105% and 119%, respectively. Further, the fluorescence slope in assay [4] was -0.372 (inactive). In addition, the NADPH fluorescence slope in assay [5] is -3.2e-06 (inactive). Besides, the slope in assay [6] is 0.00315 (inactive).

For the compound `COc1ccc(Nc2ncnc3c2cnn3-c2ccccc2)cc1OC`, the cell count in assay [1] was 761. Further, the inhibition in assay [1] is -15.1% (inactive); in assay [3] it was -10% (inactive); in assay [7], -10.2% (inactive); in assay [8], -29.8% (inactive). The inhibition of aggregation in assay [2] is -26.1% (inactive). Also, the nuclei count in assay [2] was found to be 84.3%; in assay [3] it was 103%. In assay [4], the fluorescence slope is -0.366 (inactive). Further, the NADPH fluorescence slope in assay [5] is 1.2e-05 (inactive). Further, the slope in assay [6] was 0.00554 (inactive).

`COc1cc2c(cc1OC)-c1nnc(C)n1C1(CCCC1)C2`: in assay [1], the cell count was 849. For the same compound, the inhibition in assay [1] is 2.9% (inactive); in assay [3], -70.9% (inactive); in assay [7], 10.3% (inactive); in assay [8] it was 1.68% (inactive). Besides, the inhibition of aggregation in assay [2] is -14.8% (inactive). Besides, the nuclei count in assay [2] was found to be 132%; in assay [3], 120%. The fluorescence slope in assay [4] is -0.606 (inactive). Besides, the NADPH fluorescence slope in assay [5] is 3.2e-05 (inactive). Further, the slope in assay [6] is 0.00696 (inactive).
